# Source: PubChem BioAssay (National Center for Advancing Translational Sciences (NCATS))
# D2 PAM-1: Beta-Arrestin HTS for Positive Allosteric Modulators of the Human D2 Dopamine Receptor: Potentiators; DiscoveRx D2 beta-arrestin cells, luminescence, 90 min; 100% = 57 uM dopamine signal; D(2) dopamine receptor (Homo sapiens), P14416; AID 624464, 2012; potentiation, % (no concentration beside the values); actives 0.23% (n = 360,000); in the data active means potentiation above about 50%; inconclusive means mostly about 30% to 49%
# Target sequence (P14416 whole entry, looked up): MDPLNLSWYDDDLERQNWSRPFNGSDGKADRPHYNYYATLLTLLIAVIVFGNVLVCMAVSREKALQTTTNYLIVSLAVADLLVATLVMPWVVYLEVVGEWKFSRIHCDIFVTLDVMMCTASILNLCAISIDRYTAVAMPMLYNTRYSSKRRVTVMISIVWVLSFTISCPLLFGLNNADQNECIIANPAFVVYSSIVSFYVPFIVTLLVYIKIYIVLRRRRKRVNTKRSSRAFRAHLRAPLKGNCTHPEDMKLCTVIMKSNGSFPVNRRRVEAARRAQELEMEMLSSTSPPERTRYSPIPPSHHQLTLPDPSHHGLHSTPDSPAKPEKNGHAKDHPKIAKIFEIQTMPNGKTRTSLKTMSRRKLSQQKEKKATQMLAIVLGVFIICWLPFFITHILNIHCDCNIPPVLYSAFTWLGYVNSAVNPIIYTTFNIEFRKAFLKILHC
#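 PathHunter D2 cells, attached overnight at 37 deg C, received compound in DMSO plus dopamine at EC20 (50 nM final) for 90 min at 37 deg C. Beta-arrestin recruitment was read as luminescence after 1 h with detection reagent at ambient temperature.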
# D2 ag-1: Beta-Arrestin HTS for Positive Allosteric Modulators of the Human D2 Dopamine Receptor: Agonists. activation, % (no concentration beside the values). D(2) dopamine receptor (Homo sapiens), P14416. DiscoveRx PathHunter D2 beta-arrestin, luminescence, 90 min; 100% = 57 uM dopamine signal. AID 624465, 2012. actives 0.084% (n = 360,000); in the data active means activation above about 40%; inconclusive means between about 15% and that limit
#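 Agonist mode: compounds alone added to overnight-plated D2 PathHunter cells for 90 min at 37 C, with 57 uM final dopamine (EC100) defining full response. Beta-arrestin recruitment detected by chemiluminescent reagent, read after 1 h at ambient temperature.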
# D2 PAM-2: HTS Assay for Positive Allosteric Modulators of the Human D2 Dopamine Receptor: Primary Screen for Potentiators; D(2) dopamine receptor (Homo sapiens), P14416; HEK293 T-REx D2, calcium flux, EC20 dopamine potentiation; potentiation, % at 10 µM; actives 0.34% (n = 340,000); AID 485347, 2010;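 active means potentiation over 3 SD above the plate norm, cut at about 30% in these data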; further: 0% is about no effect
#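 Primary screen. Calcium kinetics in induced HEK293 T-REx D2 cells: compound pre-addition 180 s, EC20 dopamine, 180 s more.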
# D2 ag-2: HTS Assay for Allosteric Agonists of the Human D2 Dopamine Receptor: Primary Screen for Agonists; HEK293 T-REx D2 cells, calcium flux agonist mode; D(2) dopamine receptor (Homo sapiens), P14416; AID 485358, 2010; actives 0.53% (n = 340,000); activation, % at 2 µM;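 active means activation over 3 SD above normal in the single-dose calcium agonist read, cut at about 30% in these data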; further: 0% is about no effect
#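 Tetracycline-induced HEK293 T-REx cells with force-coupled D2 receptor, plated overnight at 30 C, loaded with no-wash calcium dye. After a 10 s baseline, compound was pin-added and calcium flux read kinetically for 180 s; calcium rises flagged agonists.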
# D2 antagonist: HTS Assay for Allosteric Antagonists of the Human D2 Dopamine Receptor: Primary Screen for Antagonists; HEK293 TREx D2 cells, calcium flux, dopamine EC80; inhibition, % at 10 µM; actives 2% (n = 340,000); AID 485344, 2010; in the data active means inhibition above about 30%; inactive means below that, where a call was filed; further: 0% is about no effect
#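 Tetracycline-induced HEK293 TREx cells expressing D2 receptor forced-coupled to calcium signalling, loaded with no-wash calcium dye. Compounds added and calcium flux read 180 s, then dopamine added at EC80 and read a further 180 s.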
# * hit, by the source's call; ? = inconclusive; . = no result shown; ! = a repeat was not active. Hits are enriched below; roughly 2.4% of the tested compounds scored in any of these assays.
SMILES,D2 PAM-1,D2 ag-1,D2 PAM-2,D2 ag-2,D2 antagonist
O=C(Nc1cc(S(=O)(=O)N2CCOCC2)ccc1N1CCCC1)c1cc(F)c(F)cc1Cl,-24,-6,6,-1,1
Cc1nn(S(=O)(=O)c2cccc([N+](=O)[O-])c2)c(C)c1S(=O)(=O)N1CCOCC1,2,4,-7,0,-1
CCc1cc(C(=O)NNC(=O)CCl)sc1C,-8,5,9,-1,2
CC(=O)N1CCC(C(=O)NCCOc2cccc(C)c2)CC1,1,1,-2,-1,35*
O=C(c1cccc(C(F)(F)F)c1)C1CCCN(C(=O)Cn2cncn2)C1 (centres undefined),-11,-8,-5,0,-4
COc1cc(C(=O)OC(C)CN2CCOCC2)cc(OC)c1OC (centres undefined),-13,-1,1,-1,40*!
CCSc1oc(-c2ccco2)nc1S(=O)(=O)c1ccc(C)cc1,-8,-4,34*,-1,-2
COc1ccc(OCc2cc(C(=O)N3CCCC(CO)C3)no2)c2ccccc12 (centres undefined),74*,15,-4,0,4
COC(=O)[C@@]1(Cc2ccc(OC)cc2)[C@@H]2[C@@H](CC(=O)[C@H]2CC(=O)C(=O)N(C)C)CN1C(=O)c1ccccc1,-25,-7,-2,1,11
CN(C(=O)c1cccc(NC(=O)Cc2ccc(NC(=O)C3CCN(C(=O)c4ccccc4)CC3)cc2)c1)C1CCC1,7,4,.,.,.
Cc1ccccc1NS(=O)(=O)c1ccc(C2CNC(=O)C2)cc1 (centres undefined),-4,0,.,1,66*
Cn1cnnc1SCC(=O)Nc1nc(-c2ccccc2)cs1,-7,-4,-6,0,56*
OC1(c2ccccc2)CCN(Cc2ccccc2)C2CCCCC21 (centres undefined),-37,-6,-27,2,38*
CC(=O)c1ccc(OCCCC(=O)NC2CCC(C)CC2)cc1 (centres undefined),-5,-3,-2,0,2
CCC(=O)Oc1ccc(C(=O)Nc2c[nH]c(=O)[nH]c2=O)cc1,8,-2,-2,2,35*
NNc1ncnc2c1cnn2-c1ccccc1,-7,-4,6,0,31*
CCOC(=O)Cc1csc(SCC(=O)Nc2cc(C)ccc2OC)n1,-51,1,12,0,-3
CCN1C(=O)c2ccccc2S(=O)c2ccc(C(=O)NCc3ccccc3OC)cc21 (centres undefined),.,.,-15,0,.
C/C(=N\NS(=O)(=O)c1ccc(C)cc1)c1cccs1,4,0,.,.,.
COc1cc2c(cc1OC)CN(C(=O)c1ccc3nc[nH]c3c1)CC2,2,0,-1,1,3
COc1ccccc1C1SCCN1S(=O)(=O)c1ccccc1 (centres undefined),-7,0,.,.,.
O=C(N/N=C/c1ccco1)c1cc(-c2ccccc2)nc2ccccc12,-35,-3,-20,0,37*
CCOC(=O)CSc1nnc(CNC(=O)c2cccc(C)c2)n1-c1ccccc1OC,-1,0,-3,.,.
NC(=O)C1CCN(CC(=O)c2c[nH]c3ccc(F)cc23)CC1,-12,1,-3,-1,-6
Cc1ccc(S(=O)(=O)N/N=C\c2cccnc2)cc1,-14,4,-1,0,35*
Cc1ccc2nc(CSc3nnc(-c4ccncc4)n3C)cc(=O)n2c1,18,-2,-4,0,71*
COc1ccc(CNC(=O)c2cc3sccc3n2Cc2ccc(F)cc2)cc1,.,.,-11,0,.
CN(C)S(=O)(=O)c1cccc(C(=O)NCCOC(=O)c2cc(F)c(F)cc2Cl)c1,-6,2,14,0,34*
